# Data from PubChem BioAssay (NCATS).
# Inconclusive results are not listed. Activity calls are given as the source filed them. Unless noted, calls follow the shape of the dose curve; as a rule, active = well fitted curve in the direction sought with a large enough effect; inconclusive = small, poorly fitted or top-dose-only effect, or another doubt; inactive = no such curve, though single readings can be large; an effect the other way counts as inactive or inconclusive.
# Legend:
# [1] = P-glycoprotein substrates identified in KB-8-5-11 adenocarcinoma cell line, qHTS therapeutic library screen (AID 1346987); also: potency is read from the fitted curve at half-maximal effect; nearly all actives have a fitted effect of over 65% in size
# In short: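 P-gp-mediated resistance screen: KB-8-5-11 cells treated 72 h with compounds in dose-response. CellTiter-Glo viability.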
# [2] = tested on: Zika virus NS2B-NS3 protease; experiment: Primary screen GU AMC qHTS for Zika virus inhibitors (AID 1347154);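 also: 0% = no-inhibitor control and -100% = no-enzyme control; nearly all actives have a fitted effect of over 70% in size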
# In short: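 Unlinked Zika NS2B hydrophilic domain/NS3 protease domain noncovalent complex (25 nM final) in 10 mM Tris-HCl pH 8.0, 0.01% Tween 20, with AMC peptide substrate. Fluorescence (ex 340, em 450 nm) change over 15 min, room temperature; percent inhibition fitted to 4-parameter Hill equation.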
# [3] = target: Glutathione peroxidase 1 (Homo sapiens) (UniProt P07203); experiment: Primary qHTS Assay for Inhibitors of Recombinant Selenoprotein Glutathione Peroxidase 1 (GPX1) (AID 1845191); also: nearly all actives have a fitted effect of over 65% in size
# Sequence of Glutathione peroxidase 1 (Homo sapiens) (P07203 whole entry, looked up): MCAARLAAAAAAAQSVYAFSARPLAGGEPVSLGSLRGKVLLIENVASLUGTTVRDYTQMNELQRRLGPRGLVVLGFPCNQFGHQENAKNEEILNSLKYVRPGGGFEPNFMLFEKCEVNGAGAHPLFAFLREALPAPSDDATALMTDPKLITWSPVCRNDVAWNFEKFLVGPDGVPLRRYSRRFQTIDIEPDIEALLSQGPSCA
# In short: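 Recombinant GPX1 (10 nM final) was preincubated with compound for 30 min at room temperature, then reacted with 1 mM GSH, 0.5 mM CHP, 0.5 mM NADPH and 100 nM glutathione reductase; NADPH fluorescence (340/450 nm) was read at 0 and 15 min.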
# [4] = qHTS Assay for Identifying Gametocytocidal Compounds (AID 743244);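 also: % is scaled to controls: 0 for no effect and ±100 for the full control effect; actives lower the fluorescent signal which means gametocytes are killed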; details: P. falciparum 3D7 stage III-V gametocytes, alamarBlue, 72 h; max response: stronger effect = lower value
# In short: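 3D7 gametocytes, stages III–V, 20,000/well; cpd 72 h, 37 °C/5% CO2; + alamarBlue 24 h; fluor. Ex 525/Em 598.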
# [5] = qHTS to identify inhibitors of the type 1 interferon - major histocompatibility complex class I in skeletal muscle: primary screen against the NCATS Mechanism Interrogation Plate v5.0 (MIPE) Libary (AID 1347411);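 also: plate controls were vehicle for no effect and reference inhibitor for full effect; nearly all actives have a fitted effect of over 65% in size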
# In short: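 Cells were genome-edited human myoblasts carrying a HiBit tag on endogenous HLA-B. They were treated with IFN-beta (4.0 ng/ml) and titrated compounds (top 46 uM) for 24 hrs before lytic HiBiT detection.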
# [6] = Primary qHTS for inhibitors of nuclear receptor binding SET domain protein 2 (NSD2) in an isogenic RCH-ACV NSD2 p.E1099K mutant (9B) (AID 1645876); also: potency is read from the fitted curve at half-maximal effect; nearly all actives have a fitted effect of over 70% in size
# [7] = target: Phospholipid hydroperoxide glutathione peroxidase GPX4 (Homo sapiens) (UniProt P36969); experiment: Primary qHTS Assay for Inhibitors of Recombinant Selenoprotein Glutathione Peroxidase 4 (GPX4) (AID 1845192); details: outcome: dose series up to 50 µM unless noted; also: series mostly up to about 50 µM; % is scaled to controls: 0 for no effect and ±100 for the full control effect; nearly all actives have a fitted effect of over 65% in size
# Sequence of Phospholipid hydroperoxide glutathione peroxidase GPX4 (Homo sapiens) (P36969 whole entry, looked up): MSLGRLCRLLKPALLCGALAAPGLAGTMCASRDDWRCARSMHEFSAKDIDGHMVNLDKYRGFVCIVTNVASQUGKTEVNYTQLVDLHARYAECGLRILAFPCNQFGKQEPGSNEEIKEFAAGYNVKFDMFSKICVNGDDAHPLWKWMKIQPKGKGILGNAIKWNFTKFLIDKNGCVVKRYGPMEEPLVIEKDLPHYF
# In short: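 GR-coupled readout: 100 nM GR, 1 mM GSH, 0.5 mM NADPH; NADPH fluorescence (ex 340/em 450 nm) read at t=0 and after 15 min RT. GPX4 200 nM, preincubated 30 min with compound; substrate 0.5 mM CHP.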
# [8] = qHTS drug screen for cell cycle checkpoint inhibitors in PARPi-resistant BRCA-mutant ovarian cancer cell lines. (AID 1963452; calls by dose curve); details: PEO1/OlaR viability, CellTiter-Glo luminescence, 96 h, stronger effect = lower value
# In short: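 PEO1, PEO4 and PEO1/OlaR ovarian cancer cells, 600 per well, exposed 96 h at 37C to a dilution series. Viability read by CellTiter-Glo luminescence, normalized to DMSO and empty wells; activity summarized as Z-AUC.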
structure (smiles),measurement,setting,value
O=C1NC(=O)c2cc(Nc3ccc(F)cc3)c(Nc3ccc(F)cc3)cc21,Potency,[1],14.6 µM (active)
same,Potency,[2],inactive
same,Potency,[3],inactive
CCCCCCC(=O)O[C@H]1CC[C@H]2[C@@H]3CCc4cc(O)ccc4[C@H]3CC[C@]12C,max response,[4],-2.62% (inactive)
same,Potency,[1],7.31 µM (active)
same,Potency,[3],inactive
CNc1ncc2cc(-c3cc(NC(=O)NCCC(C)(C)C)c(F)cc3C)c(C)nc2n1,Potency,[1],4.61 µM (active)
same,Potency,[5],inactive
same,Potency,[6],0.417 µM (active)
same,Potency,[3],inactive
same,Potency,[7],inactive
same,Z-AUC,[8],-1.04 (inactive)
same,Z-AUC,[8]; measured here: PEO1 parental Z-AUC,-0.267
same,Z-AUC,[8]; measured here: PEO4 Z-AUC,-0.215
